SMILES strings stand for the structures. Inconclusive results are not listed. Where a call stands in place of a potency, no number is given. Active and inactive are the calls of the source. Calls follow the shape of the full dose curve. Starred links: 1 amine or outer side, 2 acyl side, 3 side chain; linkers in the order of their positions; H or OH if unused. Positions of bridges follow the written chain, without caps; N, C: chain ends. Non-standard residues stand in square brackets, D forms with d. Residues, ends and D or L forms follow the SMILES beside them. ξ: configuration not given here. *: point of attachment. ΔAla(3-NHCONH2) = NC(=O)NC=C(N)C(=O)O; X1 = NC1=NCCC(C(N[*:1])C(=O)[*:2])N1; ξβ3hOrn = NCCCC(N)CC(=O)*; Dap = NC[CH](N)C(=O)O

Drawing on PubChem BioAssay (NCATS), this text covers Potency and outcome for 16 compounds.
Potency is read from the fitted curve at half-maximal effect.

This assay is described as follows: Primary qHTS for inhibitors of SARS-S pseudo-typed particle cell entry (AID 1479145). Also: nearly all actives have a fitted effect of over 45% in size. The conditions noted are these: SARS-S pseudotyped particle cell entry, luciferase reporter; series mostly up to 57.1 µM.
Regarding `COc1cc2ncnc(Nc3ccc(F)c(Cl)c3)c2cc1OCCCN1CCOCC1`, the Potency was 12.6 µM (active).
For `NNc1nncc2ccccc12`, the Potency entry was “inactive”.
Same read-out and setting: the result for `CNCCc1ccccn1` reads “inactive”.
With `O=c1[nH]cnc2c1ncn2[C@H]1CC[C@@H](CO)O1`, the Potency entry was “inactive”.
Take `CCCCc1oc2ccc(NS(C)(=O)=O)cc2c1C(=O)c1ccc(OCCCN(CCCC)CCCC)cc1`: the Potency is 22.4 µM (active).
Consider `NCCCC(N)CC(=O)NCC1NC(=O)C(CO)NC(=O)C(N)CNC(=O)C(C2CCN=C(N)N2)NC(=O)C(=CNC(N)=O)NC1=O` (stereo not drawn) (H-[Dap]S[Dap](ξβ3hOrn)[ΔAla(3-NHCONH2)][X1]; lactam 1-C; configuration not given here), for which the outcome was “inactive [at 0.573 µM]”.
As for `CN(C)c1nc(N(C)C)nc(N(C)C)n1`, the Potency result is “inactive”.
On the same count and under the same terms, the result for `O=C1CCC(N2C(=O)c3ccccc3C2=O)C(=O)N1` (stereo unspecified) reads “inactive”; that for `O=C(O)CCCc1ccccc1`, “inactive”; that for `C[C@@H](c1ncncc1F)C(O)(Cn1cncn1)c1ccc(F)cc1F` (stereo partly specified), “inactive”.
Still for that read-out and setting: the result for `O[C@@H](c1cc(C(F)(F)F)nc2c(C(F)(F)F)cccc12)[C@H]1CCCCN1` reads “inactive”.
In the case of `CC1(C)NC(=O)N(c2ccc([N+](=O)[O-])c(C(F)(F)F)c2)C1=O`, the Potency is 35.5 µM (active).
Same read-out and setting: in the case of `CCCCN1C[C@H](O)[C@@H](O)[C@H](O)[C@H]1CO` it was “inactive”; in that of `Cc1cccc(Nc2ccncc2S(=O)(=O)NC(=O)NC(C)C)c1`, “inactive”; in that of `CNS(=O)(=O)Cc1ccc2[nH]cc(CCN(C)C)c2c1`, “inactive”.
Take `CC(C)C[C@H](NC(=O)[C@H](CCc1ccccc1)NC(=O)CN1CCOCC1)C(=O)N[C@@H](Cc1ccccc1)C(=O)N[C@@H](CC(C)C)C(=O)[C@@]1(C)CO1`: the Potency was 1 µM (active).
